Env fusion inh: blocks HIV Env-driven cell-cell fusion; HeLa-JRFL Env/CEM21 cell fusion, luciferase; inhibition, % at 12.3 µM; 360,000 compounds, 1.1% hits; AID 651610;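 active = mean replicate inhibition score of at least 50 and every replicate individually at or above 50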;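 also: 0% = plate neutral controls and 100% = maraviroc near 300 nM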
CFTR F508del cor: correctors of CFTR F508del function in bronchial epithelial cells; CFBE cells, YFP halide quenching; stimulated with forskolin plus potentiator P3; % fluorescence drop versus neutral controls; 350,000 compounds, 0.36% hits; activity (quench increase), % at 7.58 µM;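 active = mean added fluorescence quench of at least 8% versus neutral control, with both replicates also reaching 8%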;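 also: cells transiently co-express mutant CFTR-F508del with the halide-sensitive YFP; corrector assay measuring rescue of mutant channel to the surface after 24 h compound exposure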
NSD2 HMT inh: blocks human histone methyltransferase NSD2 | O96028 | NSD2 peptide methylation, AlphaScreen, 120 min | inhibition, % at 12.5 µM | 310,000 compounds, 0.54% hits; in the data active = inhibition above about 50%
ALR H2O2 inh: blocks human ALR sulfhydryl oxidase activity | P55789 | purified ALR, DTT oxidation, H2O2 HRP-luminol luminescence | 290,000 compounds, 3.8% hits | inhibition, % (no concentration beside the values) | AID 485317;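 active = mean replicate inhibition above about 79%, with every replicate also reaching it, limit read from the data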
Casp6 inh: caspase-6 (human) enzyme inhibition; 350,000 compounds, 0.53% hits; inhibition, % at 12.5 µM; purified caspase-6, Z-VEID-R110 cleavage fluorescence;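 active = mean inhibition across replicates at least about 35%, with every replicate also reaching that limit, limit read from the data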;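 also: 0% = median of neutral control wells and 100% = no fluorescence left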
Target sequence (P55212 24-179 limits assumed): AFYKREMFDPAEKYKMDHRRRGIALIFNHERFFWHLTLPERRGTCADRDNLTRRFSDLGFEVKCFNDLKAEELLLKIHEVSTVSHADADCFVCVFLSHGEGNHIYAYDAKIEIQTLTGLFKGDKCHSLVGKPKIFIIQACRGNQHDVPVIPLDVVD
Target sequence (P55212 194-293 limits assumed): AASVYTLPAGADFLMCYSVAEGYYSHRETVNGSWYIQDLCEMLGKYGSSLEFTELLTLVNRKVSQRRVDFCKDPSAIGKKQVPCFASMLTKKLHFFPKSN
PglD DTNB: PglD (C. jejuni) enzyme inhibition; 360,000 compounds, 0.098% hits; AID 602405; purified PglD enzyme, DTNB colorimetric CoA detection; inhibition, % at 12.5 µM; in the data active = inhibition above about 16%, passing the limit was not always enough
An asterisk follows results filed as active; ? = inconclusive; · = not tested or not shown; [ ] = remark or other dose. An excerpt weighted towards active compounds, which were near 4.1% of everything screened.

SMILES | Env fusion inh | CFTR F508del cor | NSD2 HMT inh | ALR H2O2 inh | Casp6 inh | PglD DTNB
O=C(CCNS(=O)(=O)c1cccs1)N1CCN(c2cccc(C(F)(F)F)c2)CC1 | · | 2 | -2 | · | 35 | -3
C=CC1=C(C(=O)O)N2C(=O)[C@@H](NC(=O)/C(=N\O)c3csc(N)n3)[C@H]2SC1 (stereo in doubt) | -10 | 1 | · | -13 | 87* | 1
CN(C)NC(=O)c1ccsc1NC(=O)c1ccc(S(=O)(=O)N2CCCC2)cc1 | 22 | 0 | · | 87* | 2 | -2
O=C(O)CCC(=O)Nc1ccc(N2CCCCCC2)cc1 | · | · | · | 99* | · | -2
COCC(=O)N1CC2(C1)[C@@H](c1ccc(C3=CCCC3)cc1)[C@H](CO)N2C(=O)COC | · | -2 | · | · | 1 | ·
CO[C@@H]1CN(C)C(=O)c2cc(NC(C)=O)ccc2OC[C@H](C)N(C(=O)CC2CC2)C[C@H]1C | 27[16.7 µM] | 0 | · | · | -2 | 3
O=C(c1cnccn1)N1CC(=O)N2[C@H](CO)[C@@H](c3ccc(/C=C/c4ccccc4)cc3)[C@@H]2C1 | · | 2 | · | · | 1 | ·
CCCNC(=O)C[C@@H]1CC[C@@H]2[C@H](COc3ccc(NC(=O)c4cccc(Cl)c4)cc3C(=O)N2C)O1 | · | -1 | · | · | 1 | -2
Oc1cccc(Nc2nc(-c3ccccc3Cl)nc3ccccc23)c1 | 20 | 1 | -2 | 88* | 1 | 2
Cc1cccc(COCC(Cc2ccccc2)N2CCN(C(=O)c3ccc(Cl)c(Cl)c3)CCC2=O)c1 (stereo unspecified) | 95* | 2 | · | 0 | -8 | -3
COc1cc(/C=C/C(=O)N[C@@H](Cc2c[nH]c3ccccc23)C(=O)O)ccc1O | -4 | 0 | 1 | 86* | 0 | ·
Cc1cccc(-c2ccc(C3[C@@H]4CN(C(=O)C5CCCCC5)C[C@H]3N4)cc2)c1 (stereo partly specified) | · | -1 | · | · | · | ·
Cc1noc(C)c1S(=O)(=O)Nc1ccc2c(c1)CC(=O)N([C@@H](C)CO)C[C@H](C)[C@@H](CN(C)Cc1ccc(Cl)c(Cl)c1)O2 | 9[16.7 µM] | -7 | · | · | -1 | -2
CCCCOC(=O)Nc1ccc(N2CCCCC2)cc1 | -282 | · | 10 | 78* | · | 4
Cc1nn(C)c(C(=O)Sc2cccc(Cl)c2)c1[N+](=O)[O-] | 16 | -33 | 2 | 98* | 3 | ·
Cc1ccc(-c2csc(NC(=O)CSc3nc(C)cc(=O)[nH]3)n2)cc1 | -2 | · | 2 | 99* | · | ·
CCOc1cccc(CN(CC)CC2CCCN(CCc3cccc(OC)c3)C2)c1O (stereo unspecified) | 2 | 3 | 14 | 63 | -16 | 1
COc1ccc(NC(=O)CSc2nc(O)cc(=O)[nH]2)c(OC)c1 | -8 | 2 | -1 | 99* | -1 | -2
O=C(O)c1cccc(N/N=C/c2ccc(F)c(F)c2)c1 | -80 | -3 | -3 | 49 | 0 | -2
O=C(c1ccccn1)N1CC2(C1)[C@@H](c1ccccc1)[C@@H](CO)N2C(=O)CC1CC1 | · | 2 | · | · | -1 | ·
NCCc1nnc(SCC(=O)Nc2ccc(Br)cc2)o1 | -4 | -2 | 20 | 98* | · | -7
CCCCc1ccc(NC(=O)CSc2nc(=O)n(CCN(C)C)c3c2CCC3)cc1 | 7 | -1 | -2 | 98* | -16 | 0
Cc1ccc(-c2cn(-c3ccccc3F)c(=S)[nH]2)cc1 | -1 | 0 | 0 | 72 | 0 | -5
COC(=O)[C@H](Cc1ccccc1)NC(=O)N1CCN(c2ccc(F)cc2)CC1 | -4 | 0 | 1 | 98* | 3 | -6
COc1ccc(OC)c(NCc2nnc(-c3ccccc3)o2)c1 | 18 | 3 | 6 | 99* | 0 | -1
SMILES | Env fusion inh | CFTR F508del cor | NSD2 HMT inh | ALR H2O2 inh | Casp6 inh | PglD DTNB
CN(C)CCCN1c2ccccc2Sc2ccc3ccccc3c21 | -2 | 1 | 4 | · | 2 | ·
C[C@H](CO)N1C[C@H](C)[C@H](CN(C)C(=O)Nc2ccccc2)Oc2ccc(NC(=O)CCCCCC(=O)Nc3ccccc3N)cc2CC1=O | 12[16.7 µM] | 1 | · | · | -1 | 0
CN1CCc2nc(SCc3ccc(C(C)(C)C)cc3)c(C#N)cc2C1 | · | · | 8 | ? | · | 0
COc1ccc2c3c([nH]c2c1)[C@H](CO)N(C(=O)C1CCOCC1)CC31CCN(C(=O)NC(C)C)CC1 | -9[16.7 µM] | 0 | · | · | 3 | ·
C/C(CC(=O)Nc1ccc(N(C)C)cc1)=N\NC(=O)c1ccc([N+](=O)[O-])cc1 | -12 | -2 | 9 | 95* | -2 | -2
C[C@H](CO)N1C[C@H](C)[C@@H](CN(C)C(=O)C2CCC2)Oc2ncc(-c3ccncc3)cc2C1=O | 5[16.7 µM] | 0 | · | · | · | ·

Screening data as filed in PubChem.
